Results reported in the supplement of paper PMC3334620.
Over roughly 33,000 sequences, “E-score (-0.5 to 0.5)” has its median near -0.053; the highest 2% begin near 0.37. The sample holds the highest values, similar sequences and a random draw of the others, so the mix is not that of the screen.

biological target: Hap1 (UniProt P0CE41); assay: PBM E-score (8-mer binding enrichment) (E-score (-0.5 to 0.5)); higher = stronger / more preferred TF binding; conditions: protein concentration: 200 nM; construct: GST-DNA-binding domain
Sequence of UniProt P0CE41 (P0CE41 whole entry, the tested form may be a part): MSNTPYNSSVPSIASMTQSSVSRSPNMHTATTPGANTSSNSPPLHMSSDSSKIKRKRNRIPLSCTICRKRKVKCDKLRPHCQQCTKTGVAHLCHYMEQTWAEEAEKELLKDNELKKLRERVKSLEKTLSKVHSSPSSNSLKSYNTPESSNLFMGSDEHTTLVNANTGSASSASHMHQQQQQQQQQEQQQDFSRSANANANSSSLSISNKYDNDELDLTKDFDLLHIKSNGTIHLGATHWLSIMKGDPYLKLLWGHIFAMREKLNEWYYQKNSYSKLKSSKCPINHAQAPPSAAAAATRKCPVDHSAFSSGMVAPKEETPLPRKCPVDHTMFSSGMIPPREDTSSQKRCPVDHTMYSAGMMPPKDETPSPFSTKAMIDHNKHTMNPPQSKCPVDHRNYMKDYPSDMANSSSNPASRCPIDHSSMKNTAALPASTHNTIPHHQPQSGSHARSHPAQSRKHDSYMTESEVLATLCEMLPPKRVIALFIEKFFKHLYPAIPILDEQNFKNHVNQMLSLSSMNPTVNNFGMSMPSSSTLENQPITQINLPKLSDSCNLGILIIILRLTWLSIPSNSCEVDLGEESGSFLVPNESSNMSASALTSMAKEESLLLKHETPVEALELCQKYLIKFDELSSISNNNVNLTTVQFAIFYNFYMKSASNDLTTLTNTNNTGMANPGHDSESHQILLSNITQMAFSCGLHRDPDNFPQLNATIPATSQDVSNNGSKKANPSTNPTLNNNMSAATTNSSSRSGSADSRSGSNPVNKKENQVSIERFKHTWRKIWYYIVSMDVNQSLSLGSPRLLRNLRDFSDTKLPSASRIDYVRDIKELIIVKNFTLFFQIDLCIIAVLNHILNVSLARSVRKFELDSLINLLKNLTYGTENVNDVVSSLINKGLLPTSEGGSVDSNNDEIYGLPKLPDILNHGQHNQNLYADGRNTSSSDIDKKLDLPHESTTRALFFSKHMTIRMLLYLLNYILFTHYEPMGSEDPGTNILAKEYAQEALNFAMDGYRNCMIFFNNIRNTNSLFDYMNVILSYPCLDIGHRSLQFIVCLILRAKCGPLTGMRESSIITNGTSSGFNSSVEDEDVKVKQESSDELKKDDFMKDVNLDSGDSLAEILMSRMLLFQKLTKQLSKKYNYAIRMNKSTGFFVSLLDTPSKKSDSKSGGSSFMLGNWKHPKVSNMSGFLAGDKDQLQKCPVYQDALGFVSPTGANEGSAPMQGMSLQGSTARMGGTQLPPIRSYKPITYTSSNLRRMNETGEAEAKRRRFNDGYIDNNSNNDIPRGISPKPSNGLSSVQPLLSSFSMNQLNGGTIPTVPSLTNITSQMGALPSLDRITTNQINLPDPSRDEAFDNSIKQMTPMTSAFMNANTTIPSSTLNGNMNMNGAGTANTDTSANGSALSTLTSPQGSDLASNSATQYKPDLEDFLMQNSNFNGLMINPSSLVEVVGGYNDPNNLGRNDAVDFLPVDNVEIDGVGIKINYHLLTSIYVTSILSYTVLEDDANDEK
Description: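 Universal 'all 10-mer' protein binding microarrays (Agilent AMADID 015681) probed with GST-tagged S. cerevisiae TFs (full-length or DBD) made by in vitro transcription/translation (PURExpress), about 100-200 nM. Bound TF was detected with fluorescent anti-GST. Each ungapped 8-mer (which stands for itself and its reverse complement) is scored by the PBM enrichment score (E-score), a modified Wilcoxon-Mann-Whitney statistic from -0.5 to +0.5, computed with the Universal PBM Analysis Suite. Scale: above 0.35 generally sequence-specific binding.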

Sequence	PBM E-score
ACCGGATG	0.329
CTCCGACC	0.359
ACCATGAG	-0.129
CAGGAAAA	-0.0124
ATCCGAAT	0.403
CTAAATCA	-0.138
GCGGTCGA	0.163
CTCACACC	-0.15
GCCGATGA	0.373
CAGCCTAA	-0.354
CACCATCC	0.0474
CCGACCGA	0.422
CGGGGATA	0.475
GTCCGAAA	0.421
ACTAGTAC	-0.173
CCCCGGAG	0.393
CGCATGGC	0.184
CGGTCATA	0.411
ACGGTATA	0.0727
GTACCTCA	-0.238
TGAAGGCA	-0.35
ACGCCTCC	0.00213
GGCGGAAC	0.257
GGACGGAC	0.358
ATACGTTA	-0.106

Sequence	PBM E-score
ACCGGAGA	0.43
ACTAGTCA	-0.241
AGGACCGA	0.311
CCGGCCGA	0.453
GCCGGTCA	0.177
CAGTTTGG	-0.204
AGATATCC	0.192
ACCCGGGC	0.368
CGGGTGAG	0.201
CACCATCG	-0.192
AGTCCAAG	-0.404
CTTCTCCA	-0.301
AGACACTC	-0.185
GCATAGGA	-0.136
AGAGATAC	-0.0992
GCCGATAC	0.417
CGGATCCG	0.401
CCCGACAA	0.311
GCCGATCC	0.258
TCTGTCCA	0.00731
CTTCCGAA	0.324
AACGGCCA	0.183
CAGTGTGC	-0.139
GGACCCAA	0.124
CATCTCCG	0.435

Sequence	PBM E-score
CACGGATA	0.298
AGGGTTAA	-0.259
ACGGGCGA	0.333
ATCGGTCC	0.374
AGTCCGGC	0.389
GTCCGGTA	0.419
ACTCCGAT	0.406
CTCGGCCC	0.336
CCGATAGG	0.438
AGCTTTGA	-0.0822
GCCTGAAC	-0.0686
GAAAATCC	0.167
AGCCGGCC	0.354
AGGATATA	0.0407
CCAACTGA	-0.324
AGCGCAGG	0.00092
AACGGGTG	0.29
TCTGCGAA	-0.214
GCCCCATA	-0.00491
CCTCCGAA	0.334
GAAACAGC	0.0614
CATCGGCG	0.264
AGCCGAAC	0.227
ACCCGGGT	0.393
TGCCGGAA	0.365

Sequence	PBM E-score
CACCGATG	0.196
AACTAACA	-0.0716
AGGATTTA	0.227
ACAATCAT	-0.0714
CGGCAATA	0.408
AGGAGCTA	-0.192
GATCCGCA	0.253
ATCAGTAG	-0.276
AATTGCAG	-0.0487
TAGGCTAA	-0.138
CCACCTTA	-0.00422
GAATCGAA	-0.142
GGTCCAAC	0.13
ACGCGAAA	-0.00838
GCGCCCGC	0.0873
GGGAATAA	0.396
TAACCGGA	0.417
CATTTAGG	-0.112
AGTAGTAC	0.105
CCGATCCG	0.438
TAGTAGCA	-0.123
ACTGTCAG	-0.224
AAATTCCG	0.376
AGTTAGGC	-0.113
GCCGAAAC	0.38

Sequence	PBM E-score
AGGCGGAC	0.288
ACTTCCGG	0.382
AAGCCGGG	0.238
AGCCGGGA	0.231
GGGTTACA	0.0182
GCGGAAAA	0.286
GCGAACGA	0.00245
GCGACGGA	0.258
AAGGCCGT	0.212
CCTATCAA	-0.119
CGGCAATC	0.284
CGCCCGAC	0.366
CAGCTATG	-0.287
CGACACGA	0.0811
AGAGCAGA	-0.17
ACTACGCC	-0.098
ACTCCGGA	0.461
ATCCTCGA	-0.107
GCCGTCCA	0.0557
AGTCGTAA	0.00615
CAGTTGAG	-0.225
GGGCCGGA	0.355
GCCTTAAC	-0.0709
CCGATACG	0.42
CAGTCCGA	0.366

Sequence	PBM E-score
ACTCCGCG	0.371
TCCCCGCA	0.303
CTCCGCTA	0.336
AAATGCTC	0.0505
GTCGACAC	-0.156
AGACACGC	-0.0363
AGTCCGCA	0.293
AAACCACG	-0.0117
GTCGGAAA	0.361
CACCACGC	-0.201
AGATGGCT	-0.0974
GACTCGGC	0.186
AACCGAAT	0.301
AACAAGGG	-0.0715
CCGGCTAA	0.331
ATCGGATG	0.346
CGCGACTA	0.197
CGCCCGAA	0.294
AGGCCGTA	0.0497
ACGGACCC	0.278
CCGGATAG	0.316
CGTCGGAC	0.338
CGTGGTTA	-0.251
CGGACGAA	0.431
GACTGTAC	-0.171

Sequence	PBM E-score
AGCGCGGA	0.223
AAGTGCAC	-0.0983
ATGTCCTG	0.00518
AGTATGCC	0.0174
AGCACTAT	-0.257
GGTCTGCA	0.0455
CATATCGC	0.179
CGGAGCGC	0.258
CCGGAGCG	0.359
AGGAACTA	-0.0416
TCGGAAAA	0.402
CGCCCTCA	-0.149
CCCCGAAC	0.291
ATGGCCGG	0.315
TATCGGCA	0.425
ATGACCGG	0.276
TCGGACAA	0.394
TATTCGGA	0.37
GCGATAAA	0.258
GGGAGCAA	0.0117
CTCTCGAA	-0.332
GCTCCGGA	0.444
